High-throughput results: PubChem BioAssay, Broad Institute
PD-1 reverse act – activators reversing PD-1 mediated T-cell inhibition; primary human CD4 T cells, PD-L1 beads, CellTiter-Glo 96 h; activation, % (no concentration beside the values); 29,000 tested, under 10 active; AID 2316; call rule not given here
U2OS ROS induce – raises reactive oxygen species in U2OS cancer cells; U2OS ROS induction, H2DCF-DA fluorescence; ROS induction (% of piperlongumine), % at 10 µM; hit rate 2% among 46,000; in the data active means ROS induction above about 79%, passing the limit was not always enough
YB-1 expr inh – YB-1 expression inhibition. delta delta Cp (YB-1 minus CDIP) (concentration not given with the values). AID 434959. hit rate 0.37% among 30,000. U2OS, qRT-PCR YB-1 vs CDIP delta delta Cp, 16 h; stronger effect = higher value; zero = DMSO, each unit about twofold;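 active means delta delta Cp rounded down to an integer at or above 3, about 3 SD of DMSO wells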;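 further: higher means less YB-1 transcript or more CDIP transcript relative to DMSO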
Hits are given with their value; - = inactive; . = no result shown. Compounds with a hit are over-represented: about 2.3% of the library has one in this group of screens.

SMILES | PD-1 reverse act | U2OS ROS induce | YB-1 expr inh
CC(=O)NCCc1ccc(S(=O)(=O)N(C)C)cc1 | . | - | .
COc1ccc(OC)c(NC(=O)COc2ccc([N+](=O)[O-])cc2)c1 | - | - | .
C[C@H](CO)N1C[C@H](C)[C@H](CN(C)Cc2ccc(Cl)c(Cl)c2)Oc2c(NC(=O)CCCCCC(=O)Nc3ccccc3N)cccc2C1=O | - | 121 | -
N#CC1=C(N)N(c2sc3c(c2C#N)CCCC3)C2=C(CCC2)C1(C(F)(F)F)C(F)(F)F | . | 204.9 | .
Cc1cc(Sc2nnc(/N=C/N(C)C)s2)c2ccccc2n1 | . | 192 | .
C=CCn1c(SCC(=O)O)nnc1-c1sc2ccccc2c1Cl | . | - | .
CCN(CC(=O)Nc1cc([N+](=O)[O-])ccc1C)S(=O)(=O)c1ccc(C)cc1 | - | - | .
COc1cccc(Cn2c(SCc3ccc(C(=O)NC4CCCC4)cc3)nc3ccncc32)c1 | . | - | .
Cn1c(SCC(=O)Nc2sc3c(c2C#N)CCCC3)nnc1-c1ccc(Br)cc1 | - | - | .
Cc1sc2ncnc(SCC(=O)Nc3ccccc3-c3ccccc3)c2c1C | - | - | .
COc1cc(O)c(C(=O)Cc2ccc(Cl)cc2)c(OC)c1 | . | - | .
C[C@@H]1CCCCO[C@H](CN(C)Cc2ccc(Cl)c(Cl)c2)[C@@H](C)CN([C@H](C)CO)C(=O)c2cc(NC(=O)Cc3ccccc3)ccc2O1 | - | - | -
CC(=O)/C=C/C1(O)C(C)CCC2C(C)(C)CCCC21C (stereo not given) | - | - | -
CN(C)/C=N/c1nnc(SCC(=O)c2ccc(F)cc2)s1 | . | - | .
COc1ccc(S(=O)(=O)N(C)C[C@@H]2Oc3ccc(NC(=O)Nc4ccccc4)cc3CC(=O)N([C@@H](C)CO)C[C@@H]2C)cc1 | - | 112 | -
